Assays:
Test in all cases: PBM binding z-score (relative to random genomic background probes); higher = stronger binding; sequences stand for … in GC…GCGATTGACAGCGTAGAATGAAGG
[1] = test system: FXR:RXRa (NR concentration 270 nM, RXRa partner concentration 90 nM)
In short: (§1)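 Ligand-free nuclear receptor dimers were bound for 1 h to custom Agilent 4×180K protein-binding microarrays. Detection used antibodies against each partner (one per run). Binding z-scores rest on regression-normalized fluorescence, with random background probes as the reference.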

[2] = test system: LXRa:RXRa (NR concentration 270 nM, RXRa partner concentration 90 nM)
In short: as §1

[3] = test system: LXRa homodimer (NR concentration 270 nM)
In short: as §1

[4] = test system: LXRb:RXRa (NR concentration 270 nM, RXRa partner concentration 90 nM)
In short: as §1

[5] = test system: LXRb homodimer (NR concentration 270 nM)
In short: as §1

[6] = test system: PPARa:RXRa (NR concentration 270 nM, RXRa partner concentration 90 nM)
In short: as §1

[7] = test system: PPARg:RXRa (NR concentration 180 nM, RXRa partner concentration 90 nM)
In short: as §1

[8] = test system: PPARg:RXRa 270nM:90nM, anti-RXR (NR concentration 270 nM, RXRa partner concentration 90 nM)
In short: as §1

[9] = test system: PPARg:RXRa 30nM:10nM, anti-RXR (NR concentration 30 nM, RXRa partner concentration 10 nM)
In short: as §1

[10] = test system: PPARg:RXRa 90nM:30nM, anti-RXR (NR concentration 90 nM, RXRa partner concentration 30 nM)
In short: as §1

[11] = test system: PPARg:RXRa DBDmut IVT, anti-RXR (DBD mutation: RXRa K156A/R161A, NR concentration 270 nM, RXRa partner concentration 90 nM)
In short: as §1

[12] = test system: PPARg:RXRa IVT, anti-PPARg (NR concentration 270 nM, RXRa partner concentration 90 nM)
In short: as §1

[13] = test system: PPARg DBDmut:RXRa IVT, anti-PPARg (DBD mutation: PPARg1 K132A/R137A, NR concentration 270 nM, RXRa partner concentration 90 nM)
In short: as §1

[14] = test system: PPARg DBDmut IVT, anti-PPARg (DBD mutation: PPARg1 K132A/R137A, NR concentration 270 nM)
In short: as §1

[15] = test system: PPARg homodimer (NR concentration 180 nM)
In short: as §1

[16] = test system: PXR:RXRa (NR concentration 270 nM, RXRa partner concentration 90 nM)
In short: as §1

[17] = test system: PXR homodimer (NR concentration 270 nM)
In short: as §1

[18] = test system: RARa:RXR (NR concentration 270 nM, RXRa partner concentration 90 nM)
In short: as §1

[19] = test system: RARa homodimer (NR concentration 270 nM)
In short: as §1

[20] = test system: RARb:RXRa (NR concentration 270 nM, RXRa partner concentration 90 nM)
In short: as §1

Row | Sequence | PBM binding z-score [1] | PBM binding z-score [2] | PBM binding z-score [3] | PBM binding z-score [4] | PBM binding z-score [5] | PBM binding z-score [6] | PBM binding z-score [7] | PBM binding z-score [8] | PBM binding z-score [9] | PBM binding z-score [10] | PBM binding z-score [11] | PBM binding z-score [12] | PBM binding z-score [13] | PBM binding z-score [14] | PBM binding z-score [15] | PBM binding z-score [16] | PBM binding z-score [17] | PBM binding z-score [18] | PBM binding z-score [19] | PBM binding z-score [20]
1 | TAGCCTAGGTCATTCAGGGGCCAGTACAGAAAGC | 4.86 | 4.11 | 0.86 | 3.16 | 0.986 | 3.6 | 2.29 | 2.39 | 0.132 | 1.25 | 1.84 | 2.77 | -0.186 | 0.258 | 1.6 | 2.52 | -0.228 | 3.86 | -0.153 | 3.9
2 | CGTGAAAGTTCAACTAAGGTAACGTAAAGCACGC | 6.32 | 6.09 | 4.26 | 3.89 | 1.84 | 4.98 | 3.58 | 4.78 | 1.6 | 3.39 | -0.0451 | 1.86 | 0.513 | 0.603 | 2.63 | 5.31 | 3.52 | 3.81 | 1.22 | 5.19
3 | ATCTCTAGGTAAAAGTTCAGTTAATCCCGAGGAT | 1.31 | 1.89 | 1.81 | 1.34 | 1.19 | 4.56 | 8.35 | 7.9 | 8.17 | 8.69 | 1.85 | 3.99 | 1.85 | 1.29 | 2.13 | 2.28 | 2.02 | 1.85 | 1.39 | 2.24
4 | GATACAGGGTCAAGGCCAGGGTACGCGTATTGAT | 6.68 | 4.26 | -0.139 | 3.62 | -0.397 | 5.82 | 5.63 | 5.3 | 2.2 | 4.46 | 1.85 | 4.19 | 0.695 | 0.43 | 3.1 | 4.32 | 0.122 | 5.19 | 0.648 | 4.5
5 | CGTCCAAGGTCATAGGAGGTCAGGGAAGACAGAT | 7.91 | 7.63 | 5.15 | 6.25 | 0.687 | 6.17 | 6.03 | 5.99 | 2.83 | 4.83 | 3.02 | 4.92 | 1.73 | 1.82 | 5.03 | 6.9 | 3.35 | 6.79 | 2.46 | 5.31
6 | GCTATTAGTTGAAAGGGCACCCGAATGATTCTCG | 0.43 | 0.387 | 0.235 | 0.554 | -0.128 | 2.14 | 2.65 | 4.3 | 2.41 | 3.99 | 0.791 | 0.951 | -0.101 | 0.368 | 1.05 | 0.72 | 0.405 | 1.28 | 0.468 | 1.72
7 | CCTGCTAGGTCATGTTCAGCTAATCTACAGTATG | 3.33 | 2.25 | 0.437 | 1.65 | 0.467 | 2.69 | 1.36 | 1.91 | 0.403 | 1.16 | 4.06 | 2.94 | -0.127 | 0.556 | 1.51 | 1.07 | -0.338 | 1.53 | -0.173 | 3.63
8 | CAAACTAGGTCAAAGGGCAAAGTCGAGCCAACCA | 6.12 | 5.04 | 1.25 | 4.01 | 0.969 | 6.94 | 12.9 | 10.6 | 11 | 11.7 | 8.37 | 8.59 | 2.1 | 1.17 | 2.46 | 4.09 | 0.769 | 6.57 | 0.986 | 4.51
9 | AGAATGAGGTTACCGAAGATCAGGGAAACGCTTG | 2.18 | 4.55 | -0.477 | 2.19 | -0.522 | 3.81 | 2.86 | 3.26 | 1.19 | 2.55 | 3.97 | 3.55 | 0.906 | 0.381 | 0.444 | 1.61 | -0.388 | 2.46 | -1.23 | 2.19
10 | CTACCAAGGTGAACAAGGTCGTAGATTACTATTC | 1.44 | 1.27 | -0.0649 | 1.62 | -0.766 | 2.66 | 1.19 | 1.36 | 0.159 | 0.588 | 2.43 | 2.87 | 0.349 | 0.813 | 0.756 | 2.37 | 0.924 | 2.56 | 0.0983 | 2.17
11 | GCCATTAGTTGAAAGGGCAACCGAATGATTCTCG | 0.121 | 0.648 | 0.0731 | 0.887 | -0.56 | 2.25 | 2.41 | 4.11 | 1.8 | 3.93 | 0.352 | 0.947 | 0.187 | -0.306 | 0.971 | 0.706 | 0.067 | 1.4 | -0.15 | 2.21
12 | TCATATAGGTAAAAGGTGAAAGGCGGTGTGGTAA | 1.86 | 1.88 | 0.349 | 1.9 | 0.306 | 5.25 | 9.05 | 8.31 | 8.92 | 9.94 | 5.24 | 5.21 | 3.35 | 1.06 | 2.76 | 1.69 | 0.582 | 2.48 | 1.28 | 1.79
13 | TGTCAAATTTCAAAGGTAACGTAAGTATCCACAC | 0.556 | 0.784 | -0.0184 | 0.869 | 0.492 | 0.954 | 0.712 | 1.41 | 1.62 | 1.41 | -0.296 | 1.37 | 1 | 1.11 | 0.532 | 0.473 | 0.33 | 0.98 | 0.848 | 1.04
14 | ACTACAGGGTCATCGTAGGCCAGAGTACGCACAG | 6.89 | 5.5 | 0.216 | 4.08 | 0.987 | 5.89 | 5.88 | 5.25 | 2.32 | 3.77 | 1.66 | 3.47 | 2.18 | 1.55 | 1.49 | 4.76 | 0.458 | 4.67 | 0.217 | 4.45

Reference: the supplement of paper PMC6555819
